# Screening data as filed in PubChem.
# Only some compounds are listed: those with a hit (about 12% of all), similar ones and a draw of the others.
# Shiga toxin inh: Shiga toxin inhibition; Vero cells, Shiga toxin protein synthesis inhibition reporter; inhibition, % at 38.7 µM; 290,000 compounds, 9.2% hits; AID 2315; in the data active = inhibition mostly above about 28%, no sharp cut-off; inactive = mostly below about 43%; also: 0% is about no effect
# Sm TGR block: S. mansoni TGR enzyme inhibition; Q962Y6; purified TGR, DTNB reduction, TNB absorbance 405 nm; Potency, µM (top dose mostly 114 µM), inactives show at the top dose activity change, negative = inhibition, actives largely listed as inhibitors; 360,000 compounds, 3% hits; active = well fitted inhibition curve with a large enough effect; inconclusive = small, poorly fitted or top-dose-only effect; inactive = no such curve, though single readings can be large or run the other way; also: potency is read from the fitted curve at half-maximal effect; % is scaled to controls: 0 for no effect and ±100 for the full control effect; nearly all actives have a fitted effect of over 60% in size
#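 Kinetic colorimetric format: TGR-catalysed, NADPH-driven DTNB reduction monitored via TNB absorbance. Enzyme dispensed at 20 nM; compound exposure 15 min at room temperature before reaction start.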
# Cycloheximide cs: counter-screen hit for Shiga toxin inhibitors, cycloheximide | cell reporter, cycloheximide protein synthesis inhibition counterscreen | max response, % | 300,000 compounds, 12% hits; in the data active = max response mostly above about 13%, no sharp cut-off; inactive = mostly below about 14%; also: read at 38.3 µM for the half of the compounds with a filed dose; 0% is about no effect
# FMDV antiviral: antivirals against foot and mouth disease virus. FMDV antiviral cell-based qHTS. Potency, µM (highest dose often 57.9 µM), inactives show top-dose activity change, negative = inhibition, most hits filed as inhibitors. 410,000 compounds, 1.2% hits; calls by dose curve; tested in HEK293T cells; also: read-out not given here; potency is read from the fitted curve at half-maximal effect; % is scaled to controls: 0 for no effect and ±100 for the full control effect; nearly all actives have a fitted effect of over 45% in size
# * marks the source's active call; other numbers are inactive results; ? = inconclusive; / = no result given; [ ] = remark or other dose.
SMILES,Shiga toxin inh,Sm TGR block,Cycloheximide cs,FMDV antiviral
Cc1ccccc1-c1cc2c(nn1)-c1ccccc1C2=O,83*,40%,18,-19%
CCNc1nc(N)c(C(=O)c2ccc(Cl)s2)s1,130*,-3%,44*,61%
CCOc1ccc(-n2c(=O)c3c4c(sc3n(CC(=O)NCc3ccco3)c2=O)CCC4)cc1,0,6%,-1,-18%
CC(C)c1ccc(NCCC(=O)c2ccc(Br)cc2)cc1,-8,?,-4,-13%
CC1=CC(=Nc2c(C)n(C)n(-c3ccccc3)c2=O)C=CC1=O,12,2.8µM*,7,/
COc1ccc(/C=C(/NC(=O)c2ccc(OC)c(OC)c2)C(=O)NCCc2c[nH]c3ccccc23)cc1,-10,-2%,5,-14%
N#Cc1nc(COc2ccccc2F)oc1N1CCCCCC1,28*,-5%,24*,14%
O=C(CC(=O)Nc1ccc(Cl)cc1Cl)Nc1ccc(Cl)cc1Cl,4,1%,-3,-14%
Cc1cc2nc(/C=C/c3nc4cc(C)c(C)cc4[nH]3)[nH]c2cc1C,2,-5%,4,5%
CC(C)OC(=O)CSc1nnc(-c2ccccn2)n1N,25,2%,-2,-3%
NC(=O)c1ccccc1NC(=S)NC(=O)c1ccc(Br)o1,56*,?,35*,14%
COc1ccc(NC(=O)c2csc3c2CCCC3)cc1,72*,4%,51*,39%
C/C(Cn1nc([N+](=O)[O-])cc1C)=N\NC(=O)c1cccc(Br)c1,22,7%,31*,-16%
Cc1nnc(SCC(=O)N(C)C2CCCCC2)s1,34,0%,11*,17%
O=C(Cc1ccccc1)NNC(=O)c1ccc(Br)o1,2,0%,-2,-10%
COc1ccc(Cl)cc1-c1nc(N)nc(N(C)C)n1,-7,2%,-3,-4%
CN1CCN(c2ccnc(-c3ccc(N(C)C)cc3)n2)CC1,/,/,/,-25%
Cc1ccc(C)c(NC(=O)CSc2ncc3c(n2)-c2ccc(Cl)cc2N(C)S3(=O)=O)c1,/,-1%,/,-25%
CCc1ccc(OC(=O)c2cncc(Br)c2)cc1,22,0%,18*,14%
Cc1cc(Oc2ccc(-c3ccccc3)cc2)n2ncnc2n1,-12,9%[11.4 µM],1,40µM*
Cc1cccc(-c2nc(C)c(CCNC(=O)C(=O)Nc3ccccc3C#N)s2)c1,/,-2%,/,-19%
Cc1ccc(-c2nc(C)c(CCNC(=O)C(=O)Nc3ccc(C)c(Cl)c3)s2)cc1,/,5%,/,-18%
COc1cccc(-c2nn(-c3ccccc3)cc2CO)c1,60*,7%,33*,29%
Cc1ccc(NC(=O)N2CCC(CN3CCCC3)CC2)c(C)c1,/,-22%,/,-5%
COc1cccc(NC(=O)C2C3CCC4C(CCC32)C4(Cl)Cl)c1 (stereo unspecified),40,-23%,15*,0%
SMILES,Shiga toxin inh,Sm TGR block,Cycloheximide cs,FMDV antiviral
CCN(CC)c1ccc2cc(C(N)=O)c(=O)oc2c1,12,-8%,23*,/
Nc1nc(COc2ccccc2)cs1,34,-31%,14,54%
COc1ccc(S(=O)(=O)NCC(c2ccco2)S(=O)(=O)c2ccc(C)cc2)cc1F (stereo unspecified),/,0.4µM*,/,48%
CN(C(=O)c1cccc(Nc2ccc(-c3ccc4c(c3)OCCO4)nn2)c1)C1CCCCC1,64*,0%,53*,-54%
O=C(NCC1CCCO1)c1ccc(CS(=O)(=O)c2c(Cl)cccc2Cl)o1 (stereo unspecified),-10,-4%,-6,2%
CCN1CCOC(CC(=O)Nc2ccc([N+](=O)[O-])cc2)C1=O (stereo unspecified),-4,20µM*,1,-4%
COc1cccc(/C=N/NC(=O)CNC(=O)c2ccc3c(c2)OCCO3)c1O,4,6%,-2,-20%
COc1ccc(/C=C/C(=O)NC(=S)N2CCOCC2)cc1,73*,-6%,39*,49%
CCOC(=O)CCc1c(C)c2ccc(OCc3ccc([N+](=O)[O-])cc3)cc2oc1=O,-10,1%,-4,1%
N#C/C(=C\c1ccncc1)c1nc2c(s1)CCCC2,42*,-18%,21*,0%
CCc1ccc(CNC(=O)c2cnc3sc(N4CCOCC4)nn3c2=O)cc1,/,0%,/,0%
COc1ccc(CC(=O)Nc2ccc(C(N)=O)cc2)cc1,-7,1%,0,-19%
COc1ccc(OC)c(CNc2nc3ccccc3n2CCN2CCCCC2)c1,-7,0%,-4,-10%
Cc1cccc(N2CCN(C(=O)Cn3nc(Cc4cccnc4)c4ccccc4c3=O)CC2)c1C,/,3%,/,?
NS(=O)(=O)c1ccc(N/C=C\C(=O)c2ccc(F)cc2)cc1,65*,1%,29*,40%
O=C(O)c1ccc(CSc2nc3ccccc3[nH]2)cc1,-6,-10%,1,3%
O=C(NNC(=O)c1ccccc1[N+](=O)[O-])c1ccccc1[N+](=O)[O-],-10,0%,1,-5%
O=C(Nc1cccc(F)c1)Nc1ccnn1C1CCN(C(=O)c2cscn2)CC1,51*,-6%,41*,29%
Cc1ccc(S(=O)(=O)Nc2nc3n(n2)C(c2ccc(Cl)cc2)C=C(c2ccccc2)N3)cc1 (stereo unspecified),/,2%,/,-12%
CCN1/C(=C2/OC(=S)N(C)C2=O)Sc2ccccc21,3,-1%,-4,-10%
COc1ccc(-c2cc(C(=O)NCCCn3ccnc3)no2)cc1OC,-9,7%,-2,-13%
COCC(C)n1c(C)cc(C(=O)COC(=O)c2ccc3ncsc3c2)c1C (stereo unspecified),68*,-24%,24*,-4%
O=C(CC(c1ccccc1)c1ccccc1)N1CCN(c2ccccn2)CC1,1,9%,1,?
CCCCc1ccc(NC(=S)N2CCN(c3ncccn3)CC2)cc1,-15,6%,0,6%
COc1ccc(-c2csc(Nc3ccccc3)[n+]2CC(O)c2ccc([N+](=O)[O-])cc2)cc1 (stereo unspecified),32,-2%,18*,?
SMILES,Shiga toxin inh,Sm TGR block,Cycloheximide cs,FMDV antiviral
COc1ccc(/C=C\c2onc(C)c2S(=O)(=O)N2CCC(C(=O)Nc3cccc(OC)c3)CC2)cc1,/,-8%,/,14µM*
Cc1ccc(-c2nnc(N(C)C(=O)c3cccnc3)s2)cn1,16,15%,10,35%
COc1ccc(-c2cc(C(F)(F)F)nc(SCCC(=O)Nc3ccc(F)cc3F)n2)cc1,/,4%,/,-23%
COc1cccc(C2/C(=C(/O)c3ccc4c(c3)OCO4)C(=O)C(=O)N2CCN2CCOCC2)c1 (stereo unspecified),10,-15%,9.6*,6%
CC(=O)CSc1ccc(-c2nc3cc(C)c(C)cc3[nH]2)cn1,2,-12%,-2,8.9µM*
C=CCN1C(=O)C(Cc2ccc(F)cc2)S/C1=N/N=C/c1ccco1 (stereo unspecified),-9,-2%,-6,-11%
CCOC(=O)C(NC(=O)c1ccccc1Cl)(Nc1sc2c(c1C(N)=O)CCC2)C(F)(F)F (stereo unspecified),-25,40µM*,-2,?
C=C(C)CSc1nnc(-c2cccc(Cl)c2)n1N,111*,0%,42*,76%
CC(C)N(CC(=O)Nc1ccc(Cl)cc1C(F)(F)F)C(=O)CCl,21,18µM*,21*,16µM*
COc1ccc(NC(=O)CSc2nc(-c3ccccc3)[nH]c2-c2ccccc2)cc1OC,/,7%,/,-26%
O=c1[nH]c2cc3c(cc2cc1C(c1nnnn1CC1CCCO1)N1CCCCCC1)OCCO3 (stereo unspecified),-8,32µM*,2,15%
CC(=O)Nc1ccc2nc(-c3ccc(Br)o3)[nH]c2c1,58*,25µM*,55*,56%
Cc1ccccc1NS(=O)(=O)c1ccc(NC(=O)c2nc3ncccn3n2)cc1,2,-3%,-3,/
O=C(NCCc1ccccc1)c1cnc2ccccn2c1=O,57*,16%,41*,/
Cn1c2ccsc2c2cnn(Cc3ccc(F)cc3)c(=O)c21,/,2%,/,/
COc1ccc(CNC(=O)c2cc3c(=O)n(Cc4cccs4)ccc3nc2C)cc1,/,-10%,/,10%
CSc1ccccc1COC(=O)Nc1ccccc1C,36,-2%,29*,3%
